From the supplement of paper PMC4683952
Where a name gives a salt, the structure may show the parent alone. About 50 (4%) of roughly 1,200 compounds showed activity. This is one part of a sample in which actives are shown more often than they occur. Rule as the data show it: all actives reach 1.3 or more but so do some inactives.

What follows are molecules tested on Lgr5 (MarsCy1-Lgr5-EGFP, U2OS) (assay: cell-surface Lgr5 expression (SCi1 fluorescence, background-subtracted) relative to WT DMSO (fold of DMSO control); higher = more Lgr5 at the plasma membrane, active = hit call of the paper). Details: U2OS MarsCy1-Lgr5-EGFP stable; treatment time: overnight; 16 µM; library: Johns Hopkins Clinical Compound Library.

SMILES	cell-surface Lgr5 expression
NCCCC(N)(C(=O)O)C(F)F (racemic)	1.18 (inactive)
[Br-].[K+] [Potassium bromide]	0.93 (inactive)
CCOC(=O)[C@H](CCc1ccccc1)N[C@H]1CCc2ccccc2N(CC(=O)O)C1=O [Benazepril hydrochloride]	0.872 (inactive)
O=S(=O)(O)CCS [Mesna (2-Mercaptoethane Sulfonic Acid Sodium Salt)]	0.815 (inactive)
O=S(=O)(O)CCS [Mesna (2-Mercaptoethanesulfonic acid)]	0.844 (inactive)
O=P([O-])(O)O.[Na+] [Sodium phosphate monobasic]	1.11 (inactive)
[Na+].[O]=[Bi](=[O])[O-] [Sodium bismuthate]	0.965 (inactive)
CC1=C(C/C=C(\C)CCC[C@H](C)CCC[C@H](C)CCCC(C)C)C(=O)c2ccccc2C1=O [Vitamin K1 (Phylloquinone, phytonadione)]	0.865 (inactive)
NS(=O)(=O)c1cc2c(cc1C(F)(F)F)NC(Cc1ccccc1)NS2(=O)=O (centres undefined) [Bendroflumethiazide]	1.02 (inactive)
CCCC(O)C(CC)CO (centres undefined) [Ethohexadiol (2-Ethyl-1,3-hexanediol)]	1.04 (inactive)
Clc1ccc(CO/N=C(\Cn2ccnc2)c2ccc(Cl)cc2Cl)c(Cl)c1 [Oxiconazole nitrate]	0.871 (inactive)
O=[N+]([O-])c1ccc(/C=N/O)o1 [Nifuroxime]	0.992 (inactive)
O.[Al+3].[Al+3].[Cl-].[OH-].[OH-].[OH-].[OH-].[OH-] [Aluminum chlorohydrate]	0.754 (inactive)
Cc1onc(-c2ccccc2)c1C(=O)N[C@@H]1C(=O)N2[C@@H]1SC(C)(C)[C@@H]2C(=O)O [Oxacillin]	0.726 (inactive)
C[C@]12C=CC(=O)C=C1CC[C@@H]1[C@@H]2[C@@H](O)C[C@@]2(C)[C@H]1CC[C@]2(O)C(=O)COP(=O)(O)O [Prednisolone sodium phosphate]	1.25 (inactive)
CCC(=O)[C@@]1(C)[C@H](C)C[C@H]2[C@@H]3CCC4=CC(=O)C=C[C@]4(C)[C@H]3[C@@H](O)C[C@@]21C [Rimexolone]	1.39 (active)
CC1(C)O[C@@H]2C[C@H]3[C@@H]4CCC5=CC(=O)C=C[C@]5(C)[C@H]4[C@@H](O)C[C@]3(C)[C@]2(C(=O)CO)O1	1.44 (active)
C[C@H]1C[C@@H]2[C@H]([C@@H](O)C[C@@]3(C)[C@H]2CC[C@]3(O)C(=O)CO)[C@@]2(C)C=CC(=O)C=C12 [Methylprednisolone (6-alpha-Methylprednisolone)]	1.12 (inactive)
C[C@]12C=CC(=O)C=C1CC[C@@H]1[C@@H]2[C@@H](O)C[C@@]2(C)[C@H]1CC[C@]2(O)C(=O)COP(=O)(O)O [Prednisolone 21-phosphate, disodium salt]	1.41 (active)
N[C@H]1C(O)O[C@H](CO)[C@@H](O)[C@@H]1O (some centres undefined) [Glucosamine]	1.06 (inactive)
c1ccc(Cc2nc3ccccc3[nH]2)cc1 [Bendazol (2-Benzylbenzimidazole)]	1.05 (inactive)
N=C(N)N1Cc2ccccc2C(O)C1 (centres undefined) [4-Hydroxydebrisoquin]	1.07 (inactive)
Cc1cc2nc3c(=O)[nH]c(=O)nc-3n(C[C@H](O)[C@H](O)[C@H](O)COP(=O)(O)OP(=O)(O)OC[C@H]3O[C@@H](n4cnc5c(N)ncnc54)[C@H](O)[C@@H]3O)c2cc1C [Flavin adenine dinucleotide]	1.01 (inactive)

SMILES	cell-surface Lgr5 expression
CCCCOc1ccc(CC(=O)NO)cc1 [Bufexamac]	1.82 (active)
CCOc1ccc(NC(=O)CC(C)O)cc1 (centres undefined) [Bucetin]	1.29 (inactive)
CCOc1ccc(NC(C)=O)cc1 [Phenacetin (acetophenetidin)]	1.24 (inactive)
Cc1c(C)c2c(c(C)c1O)CCC(C)(COc1ccc(CC3SC(=O)NC3=O)cc1)O2 (centres undefined) [Troglitazone]	1.09 (inactive)
Oc1cccc(O)c1O [Pyrogallol]	1.15 (inactive)
CC1(C)O[C@@H]2C[C@H]3[C@@H]4CCC5=CC(=O)CC[C@]5(C)[C@@]4(F)[C@@H](O)C[C@]3(C)[C@]2(C(=O)CCl)O1 [Halcinonide]	1.71 (active)
CC(=O)OCC(=O)[C@@]1(O)CC[C@H]2[C@@H]3CCC4=CC(=O)CC[C@]4(C)[C@@]3(F)[C@@H](O)C[C@@]21C	1.35 (active)
CC(=O)OCC(=O)[C@@]1(O)CC[C@H]2[C@@H]3CCC4=CC(=O)C=C[C@]4(C)[C@@]3(Cl)[C@@H](Cl)C[C@@]21C [Dichlorisone acetate]	1.55 (active)
Nc1ccn([C@@H]2CS[C@H](CO)O2)c(=O)n1 [Lamivudine]	0.724 (inactive)
COc1cc2c(cc1OC)C(=O)C(CC1CCN(Cc3ccccc3)CC1)C2 (centres undefined) [Donepezil hydrochloride]	0.531 (inactive)
C[N+](C)(C)CCO.O=C([O-])CC(O)(CC(=O)O)C(=O)O [Choline dihydrogen citrate]	0.803 (inactive)
CCOC(=O)[C@H](CCc1ccccc1)N[C@@H](C)C(=O)N1Cc2ccccc2C[C@H]1C(=O)O [Quinapril]	1.13 (inactive)
O=C([O-])[O-].[Li+].[Li+] [Lithium carbonate]	0.278 (inactive)
N=C(N)NC(=N)NCCc1ccccc1 [Phenformin hydrochloride]	0.756 (inactive)
O=S(=O)([O-])[O-].[Fe+2] [Ferrous sulfate]	0.888 (inactive)
CCCOc1ccc(C(=O)OCCN(CC)CC)cc1N [Proparacaine]	1.22 (inactive)
CCCCOc1cc(C(=O)OCCN(CC)CC)ccc1N [Benoxinate]	0.987 (inactive)
CCN(CC)CCOc1ccc2c(c1)C(=O)c1cc(OCCN(CC)CC)ccc1-2 [Tilorone dihydrochloride]	1.62 (active)
Cl.Cl.NCCN [Ethylenediamine dihydrochloride]	1.05 (inactive)
COC(=O)[C@H](Cc1ccccc1)NC(=O)[C@@H](N)CC(=O)O [Aspartame]	0.834 (inactive)
C[C@H](CCC(=O)O)[C@H]1CC[C@H]2[C@@H]3[C@@H](O)C[C@@H]4C[C@H](O)CC[C@]4(C)[C@H]3CC[C@]12C [Ursodiol (Ursodeoxycholic acid)]	0.801 (inactive)
S=c1[nH]cnc2nc[nH]c12 [6-Mercaptopurine monohydrate]	1.67 (active)
Nc1nc2[nH]cnc2c(=S)[nH]1 [Thioguanine (2-amino,6-mercaptopurine)]	0.849 (inactive)

SMILES	cell-surface Lgr5 expression
COc1ccc(CN2CCN(C(c3ccc(F)cc3)c3ccc(F)cc3)CC2)c(OC)c1OC [Lomerizine HCl]	1.15 (inactive)
O=C[O-].[Na+] [Sodium formate]	0.903 (inactive)
C=N[C@@H](C(=O)N[C@@H]1C(=O)N2[C@@H]1SC(C)(C)[C@@H]2C(=O)O)c1ccccc1 [Metampicillin]	0.953 (inactive)
N.N.O=S(=O)(O)O [Ammonium sulfate]	0.987 (inactive)
COc1ccc2cc3[n+](cc2c1OC)CCc1cc2c(cc1-3)OCO2 [Berberine]	1.64 (active)
COc1ccc2cc3[n+](cc2c1OC)CCc1cc2c(cc1-3)OCO2 [Berberine bisulfate]	1.47 (inactive)
O.O.O.O.O.O.[Cl-].[Cl-].[Sr+2] [Strontium chloride hexahydrate]	1.29 (inactive)
COc1cccc2c1C(=O)c1c(O)c3c(c(O)c1C2=O)C[C@@](O)(C(=O)CO)C[C@@H]3O[C@H]1C[C@H](N)[C@H](O)[C@H](C)O1 [Doxorubicin]	0.634 (inactive)
O=C(Nc1ccc(Cl)cc1)Nc1ccc(Cl)c(Cl)c1 [Trilocarban (3,4,4'-Trichlorocarbanilide, 99%)]	0.931 (inactive)
COc1ccccc1OCC(O)CO (centres undefined) [Guaifenesin]	1.27 (inactive)
COc1ccccc1OCC(O)CO (centres undefined) [Guaifenesen (Guaiacol glyceryl ether)]	1.11 (inactive)
C=CCOc1ccccc1OCC(O)CNC(C)C (centres undefined) [Oxprenolol]	1.42 (active)
CC(C)NCC(O)COc1cccc2ccccc12 (centres undefined) [Propranolol]	1.07 (inactive)
COC(=O)CCc1ccc(OCC(O)CNC(C)C)cc1 (centres undefined) [Esmolol]	1.29 (inactive)
Nc1nc(O)c2ncn(CCC(CO)CO)c2n1 [Penciclovir]	0.791 (inactive)
CC(=O)[O-].CC(=O)[O-].[Mg+2] [Magnesium acetate]	0.917 (inactive)
CN(C(=O)C(Cl)Cl)c1ccc(OC(=O)c2ccco2)cc1 [Diloxanide furoate]	1.05 (inactive)
CC1(C)S[C@@H]2[C@H](NC(=O)C3(N)CCCCC3)C(=O)N2[C@H]1C(=O)O [Cyclacillin]	0.994 (inactive)
CC(=O)N(O)CCCCCNC(=O)CCC(=O)N(O)CCCCCNC(=O)CCC(=O)N(O)CCCCCN [Deferoxamine mesylate]	0.865 (inactive)
CCCN(CCC)S(=O)(=O)c1ccc(C(=O)O)cc1 [Probenecid]	1.01 (inactive)
NS(=O)(=O)c1ccc(C(=O)O)cc1 [Carzenide (4-Carboxybenzenesulfonamide, 97%)]	1.3 (active)
Nc1ccc(C(=O)O)cc1 [4-Aminobenzoic acid, sodium salt,99%]	0.905 (inactive)
Oc1c(I)cc(Cl)c2cccnc12 [Clioquinol]	1.18 (inactive)
